Experimental findings from ChEMBL document CHEMBL1961873, “Compounds: GSK PKIS; Assays: Nanosyn kinase panel” (2012) are described below.

Test [1] addresses Tyrosine-protein kinase Fer (Homo sapiens) (UniProt P16591). Conditions: at 1 µM.
For test [2], the target named is Tyrosine-protein kinase Fes/Fps (Homo sapiens) (UniProt P07332). Conditions: at 0.1 µM.
Test [3] shares this target. Conditions: at 1 µM.
Test [4] has as its target Fibroblast growth factor receptor 1 (Homo sapiens) (UniProt P11362). Conditions: at 0.1 µM.
Test [5] has the same target. Conditions: at 1 µM.
Test [6] addresses Fibroblast growth factor receptor 2 (Homo sapiens) (UniProt P21802). Conditions: at 0.1 µM.
The target is the same in test [7]. Conditions: at 1 µM.
Test [8] deals with Fibroblast growth factor receptor 3 (Homo sapiens) (UniProt P22607). Conditions: at 0.1 µM.
Fibroblast growth factor receptor 3 (Homo sapiens), sequence (P22607 23-806 limits assumed): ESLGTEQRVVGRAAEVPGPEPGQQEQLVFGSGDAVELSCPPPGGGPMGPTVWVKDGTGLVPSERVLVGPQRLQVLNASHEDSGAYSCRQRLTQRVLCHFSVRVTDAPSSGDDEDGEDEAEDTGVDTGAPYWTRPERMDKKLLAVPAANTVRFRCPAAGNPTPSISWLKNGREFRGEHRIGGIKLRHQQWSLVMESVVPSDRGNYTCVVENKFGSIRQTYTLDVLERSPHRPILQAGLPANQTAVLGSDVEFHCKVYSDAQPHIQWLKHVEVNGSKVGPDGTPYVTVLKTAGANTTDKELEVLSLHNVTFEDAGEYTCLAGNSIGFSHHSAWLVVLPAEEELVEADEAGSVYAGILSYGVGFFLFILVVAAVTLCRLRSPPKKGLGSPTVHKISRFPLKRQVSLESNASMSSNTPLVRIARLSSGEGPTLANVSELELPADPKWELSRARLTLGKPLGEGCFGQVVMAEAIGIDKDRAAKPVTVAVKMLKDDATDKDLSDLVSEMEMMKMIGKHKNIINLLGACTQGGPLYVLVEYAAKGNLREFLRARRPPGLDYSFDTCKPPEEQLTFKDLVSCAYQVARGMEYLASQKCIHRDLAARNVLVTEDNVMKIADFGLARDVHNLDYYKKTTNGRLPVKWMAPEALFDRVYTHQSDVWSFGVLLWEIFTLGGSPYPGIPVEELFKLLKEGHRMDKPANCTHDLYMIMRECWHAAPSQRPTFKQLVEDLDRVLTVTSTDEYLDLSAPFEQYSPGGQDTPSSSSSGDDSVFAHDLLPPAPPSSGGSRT
Test [9] shares this target. Conditions: at 1 µM.
Test [10] addresses Fibroblast growth factor receptor 4 (Homo sapiens) (UniProt P22455). Conditions: at 0.1 µM.
For test [11] the target is unchanged. Conditions: at 1 µM.
Test [12] addresses Tyrosine-protein kinase Fgr (Homo sapiens) (UniProt P09769). Conditions: at 0.1 µM.
Test [13] shares this target. Conditions: at 1 µM.
The target in test [14] is Vascular endothelial growth factor receptor 1 (Homo sapiens) (UniProt P17948). Conditions: at 0.1 µM.
Vascular endothelial growth factor receptor 1 (Homo sapiens), sequence (P17948 whole entry): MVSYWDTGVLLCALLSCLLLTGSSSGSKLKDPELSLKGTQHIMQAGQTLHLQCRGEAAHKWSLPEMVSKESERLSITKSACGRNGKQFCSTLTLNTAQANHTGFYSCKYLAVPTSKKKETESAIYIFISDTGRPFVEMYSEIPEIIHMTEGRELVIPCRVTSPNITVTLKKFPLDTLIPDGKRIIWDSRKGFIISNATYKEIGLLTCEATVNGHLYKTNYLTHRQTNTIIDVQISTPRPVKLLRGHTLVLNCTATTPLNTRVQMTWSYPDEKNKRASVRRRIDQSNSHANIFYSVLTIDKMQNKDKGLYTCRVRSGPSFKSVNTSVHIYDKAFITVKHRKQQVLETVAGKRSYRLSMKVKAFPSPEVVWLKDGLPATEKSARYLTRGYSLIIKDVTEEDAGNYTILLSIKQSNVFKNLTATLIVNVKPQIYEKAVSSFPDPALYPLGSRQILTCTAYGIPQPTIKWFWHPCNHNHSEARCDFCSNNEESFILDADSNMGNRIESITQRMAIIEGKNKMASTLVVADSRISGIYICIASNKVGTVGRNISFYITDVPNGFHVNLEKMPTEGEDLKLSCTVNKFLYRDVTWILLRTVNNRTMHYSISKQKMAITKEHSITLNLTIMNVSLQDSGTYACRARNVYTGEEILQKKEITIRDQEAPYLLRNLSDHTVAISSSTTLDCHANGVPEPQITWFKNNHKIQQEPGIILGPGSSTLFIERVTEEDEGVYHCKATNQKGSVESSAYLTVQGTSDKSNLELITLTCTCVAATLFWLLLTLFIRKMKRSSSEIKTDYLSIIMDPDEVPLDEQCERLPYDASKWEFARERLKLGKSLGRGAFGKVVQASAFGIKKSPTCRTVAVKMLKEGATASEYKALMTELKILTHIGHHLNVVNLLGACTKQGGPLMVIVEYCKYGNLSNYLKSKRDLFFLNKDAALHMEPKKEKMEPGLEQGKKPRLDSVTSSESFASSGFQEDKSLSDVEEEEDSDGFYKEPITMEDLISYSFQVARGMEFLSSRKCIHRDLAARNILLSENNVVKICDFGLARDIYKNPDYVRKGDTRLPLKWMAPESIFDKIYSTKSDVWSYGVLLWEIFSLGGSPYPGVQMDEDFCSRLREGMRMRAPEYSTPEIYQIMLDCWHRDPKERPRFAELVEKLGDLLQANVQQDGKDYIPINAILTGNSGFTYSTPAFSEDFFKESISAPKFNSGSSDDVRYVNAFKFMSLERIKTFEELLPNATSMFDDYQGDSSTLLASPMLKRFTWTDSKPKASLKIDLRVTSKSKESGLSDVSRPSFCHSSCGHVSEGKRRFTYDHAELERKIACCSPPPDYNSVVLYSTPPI
Test [15] shares this target. Conditions: at 1 µM.
The target in test [16] is Receptor-type tyrosine-protein kinase FLT3 (Homo sapiens) (UniProt P36888). Conditions: at 0.1 µM.
The target is the same in test [17]. Conditions: at 1 µM.
In test [18] the test system is T1, Receptor-type tyrosine-protein kinase FLT3 (Homo sapiens), P36888 [D835Y].
T1 sequence (whole entry): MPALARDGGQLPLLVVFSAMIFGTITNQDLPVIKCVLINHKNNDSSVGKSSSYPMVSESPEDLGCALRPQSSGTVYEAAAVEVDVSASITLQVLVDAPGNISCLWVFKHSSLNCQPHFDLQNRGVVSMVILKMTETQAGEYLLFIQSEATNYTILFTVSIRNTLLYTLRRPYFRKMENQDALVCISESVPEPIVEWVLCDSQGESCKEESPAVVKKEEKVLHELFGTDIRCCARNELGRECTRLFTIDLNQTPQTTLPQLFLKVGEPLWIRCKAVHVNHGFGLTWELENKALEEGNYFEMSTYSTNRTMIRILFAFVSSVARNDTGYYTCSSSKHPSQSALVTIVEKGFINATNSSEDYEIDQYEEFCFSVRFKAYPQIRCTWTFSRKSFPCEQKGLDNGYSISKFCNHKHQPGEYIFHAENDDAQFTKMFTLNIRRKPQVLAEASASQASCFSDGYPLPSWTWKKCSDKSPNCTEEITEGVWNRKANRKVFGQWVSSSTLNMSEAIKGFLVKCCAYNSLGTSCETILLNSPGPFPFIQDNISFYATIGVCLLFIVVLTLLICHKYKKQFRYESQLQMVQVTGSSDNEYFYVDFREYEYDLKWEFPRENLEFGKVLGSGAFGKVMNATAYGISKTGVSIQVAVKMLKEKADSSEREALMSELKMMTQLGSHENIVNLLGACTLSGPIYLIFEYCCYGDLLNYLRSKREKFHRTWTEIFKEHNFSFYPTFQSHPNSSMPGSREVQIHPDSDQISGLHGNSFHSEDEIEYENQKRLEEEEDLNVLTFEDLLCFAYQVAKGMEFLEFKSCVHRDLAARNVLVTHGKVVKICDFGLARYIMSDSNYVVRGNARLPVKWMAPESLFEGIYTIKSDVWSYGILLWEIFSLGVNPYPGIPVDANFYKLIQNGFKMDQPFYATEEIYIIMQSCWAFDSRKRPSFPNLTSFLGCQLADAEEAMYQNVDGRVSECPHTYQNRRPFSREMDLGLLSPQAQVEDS
Conditions: at 0.1 µM.

For test [19], the target named is Non-receptor tyrosine-protein kinase TYK2 (Homo sapiens) (UniProt P29597). Conditions: at 1 µM.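 Also: values are mean percent inhibition of TYK2 kinase.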
Test [20] deals with T2, Tyrosine-protein kinase receptor TYRO3 (Homo sapiens) (UniProt Q06418).
T2 sequence (whole entry): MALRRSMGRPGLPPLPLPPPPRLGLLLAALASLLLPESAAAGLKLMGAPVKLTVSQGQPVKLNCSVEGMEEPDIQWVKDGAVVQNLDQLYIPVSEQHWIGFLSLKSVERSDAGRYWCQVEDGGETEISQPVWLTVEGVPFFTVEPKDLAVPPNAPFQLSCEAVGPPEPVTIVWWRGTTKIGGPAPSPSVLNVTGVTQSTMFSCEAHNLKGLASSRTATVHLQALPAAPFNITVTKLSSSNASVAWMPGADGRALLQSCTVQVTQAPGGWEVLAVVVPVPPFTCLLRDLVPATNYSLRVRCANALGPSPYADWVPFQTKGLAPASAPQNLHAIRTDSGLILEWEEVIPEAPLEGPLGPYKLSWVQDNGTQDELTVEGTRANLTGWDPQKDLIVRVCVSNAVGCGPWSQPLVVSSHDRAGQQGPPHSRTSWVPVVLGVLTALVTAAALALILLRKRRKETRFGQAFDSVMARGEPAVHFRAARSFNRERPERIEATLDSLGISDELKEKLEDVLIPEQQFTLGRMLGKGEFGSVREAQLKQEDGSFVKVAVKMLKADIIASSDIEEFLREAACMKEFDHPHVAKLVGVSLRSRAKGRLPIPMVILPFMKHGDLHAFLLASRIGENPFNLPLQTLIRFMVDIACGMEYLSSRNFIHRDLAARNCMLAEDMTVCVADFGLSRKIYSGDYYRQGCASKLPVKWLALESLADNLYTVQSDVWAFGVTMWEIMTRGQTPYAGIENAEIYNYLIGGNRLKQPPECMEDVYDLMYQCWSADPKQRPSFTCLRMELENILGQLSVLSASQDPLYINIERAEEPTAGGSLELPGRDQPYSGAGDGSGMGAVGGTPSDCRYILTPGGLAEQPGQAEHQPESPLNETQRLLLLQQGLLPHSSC
Conditions: at 0.1 µM.

Fibroblast growth factor receptor 1 (Homo sapiens), sequence (P11362 22-822 limits assumed): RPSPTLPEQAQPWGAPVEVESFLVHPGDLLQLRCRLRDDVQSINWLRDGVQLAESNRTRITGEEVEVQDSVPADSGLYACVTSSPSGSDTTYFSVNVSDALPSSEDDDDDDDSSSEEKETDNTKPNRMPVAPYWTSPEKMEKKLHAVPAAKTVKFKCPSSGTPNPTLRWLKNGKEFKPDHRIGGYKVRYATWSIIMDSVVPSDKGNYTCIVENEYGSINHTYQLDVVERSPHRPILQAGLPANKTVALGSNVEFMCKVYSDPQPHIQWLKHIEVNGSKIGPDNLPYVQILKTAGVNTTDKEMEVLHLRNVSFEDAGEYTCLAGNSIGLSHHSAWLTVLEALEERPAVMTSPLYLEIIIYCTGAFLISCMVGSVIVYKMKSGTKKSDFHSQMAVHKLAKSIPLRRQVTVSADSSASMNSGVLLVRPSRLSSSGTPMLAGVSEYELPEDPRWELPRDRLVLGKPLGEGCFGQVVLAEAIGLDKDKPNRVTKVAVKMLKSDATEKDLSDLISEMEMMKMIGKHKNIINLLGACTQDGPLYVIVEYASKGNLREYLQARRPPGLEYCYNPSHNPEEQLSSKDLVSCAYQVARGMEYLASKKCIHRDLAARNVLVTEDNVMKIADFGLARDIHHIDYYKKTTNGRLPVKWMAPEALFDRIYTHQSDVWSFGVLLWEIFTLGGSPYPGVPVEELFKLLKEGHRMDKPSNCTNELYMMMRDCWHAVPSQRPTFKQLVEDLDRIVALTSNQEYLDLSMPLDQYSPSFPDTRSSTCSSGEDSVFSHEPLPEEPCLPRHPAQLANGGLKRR
Fibroblast growth factor receptor 4 (Homo sapiens), sequence (P22455 22-802 limits assumed): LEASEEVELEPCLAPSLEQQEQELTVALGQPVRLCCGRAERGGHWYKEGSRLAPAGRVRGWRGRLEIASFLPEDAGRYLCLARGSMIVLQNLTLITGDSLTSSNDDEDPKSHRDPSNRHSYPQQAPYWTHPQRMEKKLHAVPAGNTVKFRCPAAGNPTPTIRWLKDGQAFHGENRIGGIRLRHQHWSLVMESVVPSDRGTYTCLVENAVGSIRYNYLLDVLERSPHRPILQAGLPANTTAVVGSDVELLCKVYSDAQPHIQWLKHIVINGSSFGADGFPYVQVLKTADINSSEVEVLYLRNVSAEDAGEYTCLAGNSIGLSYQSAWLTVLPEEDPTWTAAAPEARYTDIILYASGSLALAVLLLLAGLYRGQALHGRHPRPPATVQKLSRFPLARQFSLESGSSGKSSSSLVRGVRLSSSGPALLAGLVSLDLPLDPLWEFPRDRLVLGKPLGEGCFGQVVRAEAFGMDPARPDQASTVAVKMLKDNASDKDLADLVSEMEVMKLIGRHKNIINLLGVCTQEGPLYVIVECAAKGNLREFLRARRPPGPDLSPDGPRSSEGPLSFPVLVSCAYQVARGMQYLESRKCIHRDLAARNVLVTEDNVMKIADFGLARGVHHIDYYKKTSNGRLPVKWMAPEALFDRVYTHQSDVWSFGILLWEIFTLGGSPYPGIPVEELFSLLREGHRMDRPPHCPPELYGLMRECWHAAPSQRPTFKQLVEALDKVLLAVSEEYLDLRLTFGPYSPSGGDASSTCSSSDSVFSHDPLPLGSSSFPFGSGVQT
Tyrosine-protein kinase Fer (Homo sapiens), sequence (P16591 whole entry, looked up): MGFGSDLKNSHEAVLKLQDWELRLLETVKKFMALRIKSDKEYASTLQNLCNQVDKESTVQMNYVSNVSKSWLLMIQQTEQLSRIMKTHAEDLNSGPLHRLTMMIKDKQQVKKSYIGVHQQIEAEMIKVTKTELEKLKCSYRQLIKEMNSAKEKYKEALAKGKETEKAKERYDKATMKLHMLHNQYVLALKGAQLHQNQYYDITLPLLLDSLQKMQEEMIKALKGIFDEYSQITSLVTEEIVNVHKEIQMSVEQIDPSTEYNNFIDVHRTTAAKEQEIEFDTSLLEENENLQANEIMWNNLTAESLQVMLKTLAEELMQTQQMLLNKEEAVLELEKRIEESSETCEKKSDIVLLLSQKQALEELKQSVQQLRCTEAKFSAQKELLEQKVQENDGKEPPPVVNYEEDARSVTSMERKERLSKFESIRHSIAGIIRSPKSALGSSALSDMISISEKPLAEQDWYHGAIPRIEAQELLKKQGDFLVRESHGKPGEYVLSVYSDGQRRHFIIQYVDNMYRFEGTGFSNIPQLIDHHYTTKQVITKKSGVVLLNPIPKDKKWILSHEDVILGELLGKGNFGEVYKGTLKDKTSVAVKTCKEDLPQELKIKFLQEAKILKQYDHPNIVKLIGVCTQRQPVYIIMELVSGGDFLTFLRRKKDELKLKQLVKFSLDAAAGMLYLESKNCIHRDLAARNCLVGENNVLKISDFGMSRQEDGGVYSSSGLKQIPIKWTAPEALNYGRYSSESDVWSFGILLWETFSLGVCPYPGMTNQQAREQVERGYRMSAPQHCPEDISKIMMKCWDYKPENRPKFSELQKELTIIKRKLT
Tyrosine-protein kinase Fgr (Homo sapiens), sequence (P09769 2-529 limits assumed): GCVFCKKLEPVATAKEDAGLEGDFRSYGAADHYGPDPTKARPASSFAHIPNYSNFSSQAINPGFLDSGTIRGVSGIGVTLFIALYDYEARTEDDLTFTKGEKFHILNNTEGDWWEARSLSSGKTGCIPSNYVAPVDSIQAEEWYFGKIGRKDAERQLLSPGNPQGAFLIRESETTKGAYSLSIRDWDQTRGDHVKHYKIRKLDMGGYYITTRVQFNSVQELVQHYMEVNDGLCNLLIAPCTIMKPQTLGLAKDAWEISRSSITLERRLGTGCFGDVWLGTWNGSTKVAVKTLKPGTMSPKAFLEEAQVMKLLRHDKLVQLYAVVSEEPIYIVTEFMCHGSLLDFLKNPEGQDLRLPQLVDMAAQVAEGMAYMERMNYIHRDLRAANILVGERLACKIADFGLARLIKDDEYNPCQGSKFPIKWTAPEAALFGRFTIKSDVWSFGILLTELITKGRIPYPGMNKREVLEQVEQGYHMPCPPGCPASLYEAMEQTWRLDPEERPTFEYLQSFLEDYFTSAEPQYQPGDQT

As usually defined, the inhibition is the change of the read-out against control, counted positive when it falls. For the compound `CCS(=O)(=O)c1ccc(OC)c(Nc2nccc(N(C)c3ccc4c(C)n[nH]c4c3)n2)c1`, the inhibition in test [1] turned out to be 34.3%; in test [2], 3.93%; in test [3], 6.48%; in test [4], 8.89%; in test [5] it was 37.3%; in test [6] it was 18.8%. Moreover, the inhibition in test [7] was 56.1%; in [8], 17.4%; in test [9] it was 54.7%; in test [10], -0.42%; in [11], 11.3%; in [12], 23.1%. The inhibition in test [13] is 61.6%; in [14], 60.8%; in test [15], 91.2%; in [16], 6.38%; in test [17], 6.74%; in test [18], -7.67%. For the same compound, the inhibition was -2.86% in test [19] and 1.44% in [20].

For `CS(=O)(=O)CCNCc1nc(-c2ccc3ncnc(Nc4ccc(OCc5cccc(C(F)(F)F)c5)cc4)c3c2)cs1`, the inhibition in [1] was determined as 6.92%; in test [2] it was 1.48%; in test [3], 3.22%; in [4], 2.15%; in test [5] it was 4.98%; in test [6], 6.08%. For the same compound, the inhibition in [7] amounted to 5.8%; in test [8], 4.91%; in test [9], 4.35%; in test [10] it was 4.89%; in test [11] it was 0.59%; in [12], 2.47%. In addition, the inhibition was 4.41% in [13]; -0.29% in [14]; -0.5% in [15]; 7.87% in test [16]; 32.1% in test [17]; 2.62% in test [18]. In addition, the inhibition in test [19] is -0.77%; in test [20], 0.47%.

Consider `Cc1cc(O)cc(C)c1/C=C/c1cncc(C(=O)N(C)C)c1`, for which the inhibition was 1.61% in test [1]; 1.75% in [2]; 1.31% in [3]; 1.31% in test [4]; 1.65% in test [5]; 4.82% in test [6]. For the same compound, the inhibition in test [7] is 5.81%; in [8], 3.74%; in test [9], 3.19%; in [10] it was -0.32%; in [11] it was 2.26%; in test [12], 2.92%. Moreover, the inhibition in test [13] is 9.21%; in test [14], 2.21%; in [15], 3.14%; in test [16], 2.14%; in [17], 2.25%; in [18], -0.23%. Moreover, the figures for the inhibition in test [19] and in test [20] were -2.56% and 3.45%, respectively.

For `NS(=O)(=O)c1ccc(-c2cc3ccncc3cc2OCc2ccccc2)cc1`, the inhibition in [1] amounted to 8.24%; in test [2], 2.42%; in test [3], 4.62%; in [4] it was 4.72%; in test [5], 3.35%; in test [6], 2.27%. The inhibition is 3.78% in [7]; 2.04% in [8]; 2.76% in [9]; -2.59% in test [10]; 4.68% in test [11]; 5.99% in test [12]. Moreover, the inhibition is 4.64% in test [13]; 0.22% in test [14]; 2.57% in [15]; 2.19% in test [16]; 2.5% in [17]; -4.03% in [18]. Besides, the inhibition is -0.94% in test [19] and 3.82% in test [20].

Regarding `NS(=O)(=O)c1ccc(Nc2cc(-c3cccc(O)c3)n[nH]2)cc1`, the inhibition was 7.21% in test [1]; 3.6% in test [2]; 4.45% in test [3]; 7.55% in [4]; 14.2% in test [5]; 8.82% in [6]. Further, the inhibition in [7] was 15.9%; in test [8], 9.15%; in [9], 13.4%; in test [10], -0.72%; in test [11] it was 4.03%; in [12], 2.88%. Moreover, the inhibition stood at 6.79% in test [13]; 2.51% in [14]; 11.9% in test [15]; 5.64% in [16]; 23.2% in [17]; 3.16% in test [18]. In addition, the inhibition in test [19] is -3.05%; in [20], 3.41%.

For `Cc1ccc2c(-c3ccnc(Nc4ccc5c(c4)OCCO5)n3)c(-c3ccc(C(F)(F)F)cc3)nn2n1`, the inhibition is -0.37% in test [1]; 0.95% in test [2]; 0.4% in [3]; 0.28% in [4]; 1.17% in test [5]; -1.07% in [6]. Besides, the inhibition was 0.36% in [7]; -1.98% in test [8]; 1% in test [9]; 1.94% in test [10]; 2.08% in [11]; 4.97% in test [12]. Also, the inhibition was 18.4% in test [13]; -1.27% in test [14]; -0.4% in test [15]; 2.13% in test [16]; 0.3% in test [17]; -5.65% in [18]. Moreover, the inhibition in test [19] was 0.31%; in test [20] it was -0.13%.
